This passage reports binding signal results from publication PMC7862700, “An all-to-all approach to the identification of sequence-specific readers for epigenetic DNA modifications on cytosine”.

What all share (experiment): DAPPL (digital affinity profiling via proximity ligation, sequencing); 10 mM Tris-HCl pH 7.5, 50 mM NaCl, 1 mM DTT, 4% glycerol, room temperature, 30 min; GST-TFs on glutathione beads, 16-mer random dsDNA library, 0.1% formaldehyde crosslink after washing; high values mean tight binding
One experiment addresses T1, FLI1 (Homo sapiens, UniProt Q01543 1-452).
T1 sequence: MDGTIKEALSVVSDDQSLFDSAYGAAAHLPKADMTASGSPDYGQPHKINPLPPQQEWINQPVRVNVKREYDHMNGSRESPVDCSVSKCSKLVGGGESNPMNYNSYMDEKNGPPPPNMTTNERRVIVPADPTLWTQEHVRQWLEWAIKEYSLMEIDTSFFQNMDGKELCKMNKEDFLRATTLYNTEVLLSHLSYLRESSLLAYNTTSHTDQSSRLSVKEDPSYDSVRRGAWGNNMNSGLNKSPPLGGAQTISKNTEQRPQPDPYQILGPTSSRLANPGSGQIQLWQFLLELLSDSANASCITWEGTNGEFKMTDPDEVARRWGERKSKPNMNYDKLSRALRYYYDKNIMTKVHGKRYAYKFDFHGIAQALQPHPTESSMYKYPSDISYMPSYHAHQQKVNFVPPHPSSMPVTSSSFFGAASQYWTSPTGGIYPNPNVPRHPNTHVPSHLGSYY
The following applies: protein: recombinant; tags: N-terminal GST; dsDNA, one strand shown. The procedure, abridged:
(§1)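 Pools were built from human transcription factors expressed in yeast as GST fusions, captured on glutathione beads and DNA-barcoded, along with a tag-only sample. Incubation with 200 nmole of a 16-mer random double-stranded DNA library lasted 30 min at room temperature in Tris/NaCl/DTT/glycerol buffer, and was followed by washing, 0.1% formaldehyde crosslinking, proximity ligation, PCR amplification and Illumina NextSeq500 sequencing. Binding signal is the quotient of each hexamer's read frequency for a factor and its frequency for the tag-only sample.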

The target of a further experiment is T2, ELK1 (Homo sapiens, UniProt P19419 1-428).
T2 sequence: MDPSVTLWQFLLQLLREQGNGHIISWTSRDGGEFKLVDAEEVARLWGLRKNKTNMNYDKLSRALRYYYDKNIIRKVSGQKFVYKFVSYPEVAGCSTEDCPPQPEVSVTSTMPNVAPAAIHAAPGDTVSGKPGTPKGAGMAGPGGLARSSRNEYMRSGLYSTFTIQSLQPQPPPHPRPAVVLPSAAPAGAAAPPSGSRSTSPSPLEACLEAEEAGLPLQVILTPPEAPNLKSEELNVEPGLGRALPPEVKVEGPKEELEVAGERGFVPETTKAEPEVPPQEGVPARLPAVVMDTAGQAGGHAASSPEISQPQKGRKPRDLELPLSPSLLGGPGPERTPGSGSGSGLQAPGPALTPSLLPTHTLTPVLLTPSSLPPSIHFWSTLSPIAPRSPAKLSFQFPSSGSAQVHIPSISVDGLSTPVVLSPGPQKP
To be noted: protein: recombinant; tags: N-terminal GST; dsDNA, one strand shown. The method, boiled down:
as §1

Another experiment concerns the target T3, GABPA (Homo sapiens, UniProt Q06546 1-454).
T3 sequence: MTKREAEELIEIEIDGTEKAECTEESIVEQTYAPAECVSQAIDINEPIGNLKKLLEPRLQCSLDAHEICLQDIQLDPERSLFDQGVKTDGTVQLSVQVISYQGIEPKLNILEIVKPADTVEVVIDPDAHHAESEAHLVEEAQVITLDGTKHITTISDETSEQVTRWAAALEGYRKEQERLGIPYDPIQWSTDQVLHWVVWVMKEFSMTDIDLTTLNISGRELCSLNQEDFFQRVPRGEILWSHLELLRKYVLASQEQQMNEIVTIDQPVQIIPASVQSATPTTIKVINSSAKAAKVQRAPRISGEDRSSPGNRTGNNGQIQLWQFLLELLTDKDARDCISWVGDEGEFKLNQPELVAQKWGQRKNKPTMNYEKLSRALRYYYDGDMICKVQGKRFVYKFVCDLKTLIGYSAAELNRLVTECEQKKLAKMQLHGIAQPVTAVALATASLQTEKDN
The following applies: protein: recombinant; tags: N-terminal GST; dsDNA, one strand shown. The procedure, abridged:
as §1

The target in a further experiment is T4, ERG (Homo sapiens, UniProt P11308 1-479).
T4 sequence: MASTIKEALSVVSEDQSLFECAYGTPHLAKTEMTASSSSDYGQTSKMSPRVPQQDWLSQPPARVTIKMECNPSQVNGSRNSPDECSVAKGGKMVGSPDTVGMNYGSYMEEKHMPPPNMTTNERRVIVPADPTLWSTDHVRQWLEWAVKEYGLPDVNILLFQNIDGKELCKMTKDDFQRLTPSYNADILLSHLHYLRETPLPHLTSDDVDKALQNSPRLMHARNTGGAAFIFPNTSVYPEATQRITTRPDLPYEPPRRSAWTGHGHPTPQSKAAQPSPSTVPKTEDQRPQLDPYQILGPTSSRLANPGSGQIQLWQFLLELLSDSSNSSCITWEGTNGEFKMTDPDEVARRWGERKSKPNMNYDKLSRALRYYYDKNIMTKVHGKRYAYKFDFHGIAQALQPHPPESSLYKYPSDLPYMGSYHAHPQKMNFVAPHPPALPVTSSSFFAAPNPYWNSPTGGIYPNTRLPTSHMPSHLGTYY
The following applies: protein: recombinant; tags: N-terminal GST; dsDNA, one strand shown. The method, boiled down:
as §1

The target of another experiment is ELF1 (Homo sapiens, UniProt P32519 1-619). The following applies: protein: recombinant; tags: N-terminal GST; dsDNA, one strand shown. The method, boiled down: as §1
Chain of ELF1 (P32519 whole entry): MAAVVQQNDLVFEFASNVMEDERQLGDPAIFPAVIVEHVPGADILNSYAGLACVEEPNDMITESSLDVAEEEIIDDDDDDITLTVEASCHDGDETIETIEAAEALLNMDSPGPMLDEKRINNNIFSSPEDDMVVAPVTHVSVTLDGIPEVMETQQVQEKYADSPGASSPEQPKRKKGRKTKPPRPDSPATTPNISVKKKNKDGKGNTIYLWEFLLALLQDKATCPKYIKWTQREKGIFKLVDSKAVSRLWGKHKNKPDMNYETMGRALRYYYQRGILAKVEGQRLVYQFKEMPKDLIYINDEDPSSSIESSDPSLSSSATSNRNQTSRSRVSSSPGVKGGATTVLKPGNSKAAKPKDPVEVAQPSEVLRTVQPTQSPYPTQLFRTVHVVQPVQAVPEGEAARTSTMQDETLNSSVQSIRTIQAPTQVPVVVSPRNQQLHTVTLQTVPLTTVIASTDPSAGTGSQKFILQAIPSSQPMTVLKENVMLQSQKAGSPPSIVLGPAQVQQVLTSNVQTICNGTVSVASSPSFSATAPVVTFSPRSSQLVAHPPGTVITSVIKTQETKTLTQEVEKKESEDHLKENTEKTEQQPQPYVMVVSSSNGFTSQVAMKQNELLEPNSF
A further experiment addresses T5, EHF (Homo sapiens, UniProt Q9NZC4 1-300).
T5 sequence: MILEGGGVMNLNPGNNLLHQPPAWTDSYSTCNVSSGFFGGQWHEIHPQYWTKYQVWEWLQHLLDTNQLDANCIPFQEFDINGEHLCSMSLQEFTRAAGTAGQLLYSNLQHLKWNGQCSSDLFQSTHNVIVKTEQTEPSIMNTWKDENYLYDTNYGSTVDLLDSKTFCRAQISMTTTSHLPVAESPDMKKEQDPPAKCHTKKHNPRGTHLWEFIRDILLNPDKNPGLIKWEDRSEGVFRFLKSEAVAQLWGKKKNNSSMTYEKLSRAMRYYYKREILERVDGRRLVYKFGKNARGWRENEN
To be noted: protein: recombinant; tags: N-terminal GST; dsDNA, one strand shown. The method, boiled down:
as §1

A further experiment concerns the target SPI1 (Homo sapiens, UniProt P17947 1-270). The following applies: protein: recombinant; tags: N-terminal GST; dsDNA, one strand shown. The method, boiled down: as §1
The next experiment has as its target SPIB (Homo sapiens, UniProt Q01892 1-262). The following applies: protein: recombinant; tags: N-terminal GST; dsDNA, one strand shown. The procedure, abridged: as §1
In the next experiment the target is T6, ELK3 (Homo sapiens, UniProt P41970 1-407).
T6 sequence: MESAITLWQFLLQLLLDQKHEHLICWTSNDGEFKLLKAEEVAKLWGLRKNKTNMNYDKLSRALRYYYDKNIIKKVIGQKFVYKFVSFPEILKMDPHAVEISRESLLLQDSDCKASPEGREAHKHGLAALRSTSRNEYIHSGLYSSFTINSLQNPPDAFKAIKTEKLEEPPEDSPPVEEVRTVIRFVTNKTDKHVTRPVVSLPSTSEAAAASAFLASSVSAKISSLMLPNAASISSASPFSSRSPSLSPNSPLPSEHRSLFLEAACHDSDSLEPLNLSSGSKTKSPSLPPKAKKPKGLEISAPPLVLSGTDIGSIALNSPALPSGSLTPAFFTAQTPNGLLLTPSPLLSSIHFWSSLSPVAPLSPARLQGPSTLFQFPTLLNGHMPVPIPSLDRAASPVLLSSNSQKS
To be noted: protein: recombinant; tags: N-terminal GST; dsDNA, one strand shown. The procedure, abridged: as §1

The next experiment deals with T7, FEV (Homo sapiens, UniProt Q99581 1-238).
T7 sequence: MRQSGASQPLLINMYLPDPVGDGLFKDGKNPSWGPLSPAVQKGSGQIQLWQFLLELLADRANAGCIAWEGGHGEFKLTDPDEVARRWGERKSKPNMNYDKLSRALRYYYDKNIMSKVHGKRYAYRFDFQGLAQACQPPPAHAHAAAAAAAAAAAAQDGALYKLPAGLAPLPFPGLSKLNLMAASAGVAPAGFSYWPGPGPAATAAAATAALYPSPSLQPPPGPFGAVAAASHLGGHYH
The following applies: protein: recombinant; tags: N-terminal GST; dsDNA, one strand shown. The method, boiled down:
as §1

In another experiment the target is ETV5 (Homo sapiens, UniProt P41161 1-510). The following applies: protein: recombinant; tags: N-terminal GST; dsDNA, one strand shown. The procedure, abridged:
as §1

The next experiment deals with HSF1 (Homo sapiens, UniProt Q00613 1-529). The following applies: protein: recombinant; tags: N-terminal GST; chain copies: 3; dsDNA, one strand shown. The method, boiled down:
as §1

For a further experiment, the target named is T8, SPIC (Homo sapiens, UniProt Q8N5J4 1-248).
T8 sequence: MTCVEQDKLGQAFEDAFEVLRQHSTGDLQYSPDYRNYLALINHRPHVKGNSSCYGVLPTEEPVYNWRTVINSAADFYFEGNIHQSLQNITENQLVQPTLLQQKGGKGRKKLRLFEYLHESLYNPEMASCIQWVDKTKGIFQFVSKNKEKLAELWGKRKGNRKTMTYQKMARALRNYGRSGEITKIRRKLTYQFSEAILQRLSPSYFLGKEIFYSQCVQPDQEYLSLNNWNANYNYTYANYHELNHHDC
To be noted: protein: recombinant; tags: N-terminal GST; dsDNA, one strand shown. The procedure, abridged: as §1

In another experiment the target is ELF4 (Homo sapiens, UniProt Q99607 1-663). To be noted: protein: recombinant; tags: N-terminal GST; dsDNA, one strand shown. The procedure, abridged: as §1
Chain of ELF4 (Q99607 whole entry): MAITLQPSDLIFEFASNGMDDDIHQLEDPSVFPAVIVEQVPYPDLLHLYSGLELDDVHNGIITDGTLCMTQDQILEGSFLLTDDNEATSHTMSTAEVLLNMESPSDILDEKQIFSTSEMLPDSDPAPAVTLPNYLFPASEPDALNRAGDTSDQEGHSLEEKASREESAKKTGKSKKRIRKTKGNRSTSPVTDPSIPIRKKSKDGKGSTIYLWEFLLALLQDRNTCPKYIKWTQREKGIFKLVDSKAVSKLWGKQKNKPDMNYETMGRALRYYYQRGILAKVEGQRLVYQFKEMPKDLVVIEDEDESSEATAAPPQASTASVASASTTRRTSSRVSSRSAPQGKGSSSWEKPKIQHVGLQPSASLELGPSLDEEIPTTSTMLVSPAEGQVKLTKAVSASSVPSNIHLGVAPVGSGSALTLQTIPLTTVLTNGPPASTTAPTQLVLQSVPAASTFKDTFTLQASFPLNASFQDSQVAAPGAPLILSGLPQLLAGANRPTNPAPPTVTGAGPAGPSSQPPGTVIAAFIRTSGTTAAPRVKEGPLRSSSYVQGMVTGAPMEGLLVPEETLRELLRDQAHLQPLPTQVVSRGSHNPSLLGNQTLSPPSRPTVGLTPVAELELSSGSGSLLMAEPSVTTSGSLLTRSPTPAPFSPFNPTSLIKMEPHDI
For a further experiment, the target named is T9, ELK4 (Homo sapiens, UniProt P28324-2 1-405).
T9 sequence: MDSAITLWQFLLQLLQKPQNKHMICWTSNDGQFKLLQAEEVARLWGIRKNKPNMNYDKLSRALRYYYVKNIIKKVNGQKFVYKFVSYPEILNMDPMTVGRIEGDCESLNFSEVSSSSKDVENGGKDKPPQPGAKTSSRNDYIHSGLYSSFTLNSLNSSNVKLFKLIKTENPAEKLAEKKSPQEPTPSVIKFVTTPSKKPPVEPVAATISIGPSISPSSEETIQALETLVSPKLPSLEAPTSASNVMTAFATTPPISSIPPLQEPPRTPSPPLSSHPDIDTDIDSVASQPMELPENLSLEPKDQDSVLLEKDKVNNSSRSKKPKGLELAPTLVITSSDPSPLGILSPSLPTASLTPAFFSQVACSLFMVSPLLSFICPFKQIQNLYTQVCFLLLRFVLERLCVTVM
The following applies: protein: recombinant; tags: N-terminal GST; dsDNA, one strand shown. The method, boiled down:
as §1

A further experiment deals with T10, ETV2 (Homo sapiens, UniProt O00321 1-342).
T10 sequence: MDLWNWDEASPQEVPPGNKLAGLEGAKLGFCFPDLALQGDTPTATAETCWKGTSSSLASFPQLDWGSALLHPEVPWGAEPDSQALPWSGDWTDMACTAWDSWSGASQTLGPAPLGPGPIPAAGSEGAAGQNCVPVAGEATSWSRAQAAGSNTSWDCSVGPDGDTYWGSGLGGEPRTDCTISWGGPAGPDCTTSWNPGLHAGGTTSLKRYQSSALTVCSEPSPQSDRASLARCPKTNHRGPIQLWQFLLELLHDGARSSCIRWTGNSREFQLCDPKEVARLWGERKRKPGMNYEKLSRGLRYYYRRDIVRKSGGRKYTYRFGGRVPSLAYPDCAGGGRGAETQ
To be noted: protein: recombinant; tags: N-terminal GST; dsDNA, one strand shown. The procedure, abridged: as §1

The target in another experiment is T11, ELF3 (Homo sapiens, UniProt P78545 1-371).
T11 sequence: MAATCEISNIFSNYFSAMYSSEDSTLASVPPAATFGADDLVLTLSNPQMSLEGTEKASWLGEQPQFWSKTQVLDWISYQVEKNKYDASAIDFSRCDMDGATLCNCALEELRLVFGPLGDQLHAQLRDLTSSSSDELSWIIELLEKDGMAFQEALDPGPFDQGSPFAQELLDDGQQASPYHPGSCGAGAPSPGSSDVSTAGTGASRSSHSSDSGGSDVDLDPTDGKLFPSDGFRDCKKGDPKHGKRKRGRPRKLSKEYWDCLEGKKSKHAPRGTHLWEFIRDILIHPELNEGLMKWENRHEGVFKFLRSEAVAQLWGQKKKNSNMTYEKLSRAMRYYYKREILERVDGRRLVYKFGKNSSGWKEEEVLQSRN
To be noted: protein: recombinant; tags: N-terminal GST; dsDNA, one strand shown. The method, boiled down: as §1

A further experiment has as its target CRX (Homo sapiens, UniProt O43186 1-299). To be noted: protein: recombinant; tags: N-terminal GST; dsDNA, one strand shown. The method, boiled down:
as §1

Another experiment has as its target ETV1 (Homo sapiens, UniProt P50549 1-477). To be noted: protein: recombinant; tags: N-terminal GST; dsDNA, one strand shown. The procedure, abridged:
as §1

Chain of SPIB (Q01892 whole entry): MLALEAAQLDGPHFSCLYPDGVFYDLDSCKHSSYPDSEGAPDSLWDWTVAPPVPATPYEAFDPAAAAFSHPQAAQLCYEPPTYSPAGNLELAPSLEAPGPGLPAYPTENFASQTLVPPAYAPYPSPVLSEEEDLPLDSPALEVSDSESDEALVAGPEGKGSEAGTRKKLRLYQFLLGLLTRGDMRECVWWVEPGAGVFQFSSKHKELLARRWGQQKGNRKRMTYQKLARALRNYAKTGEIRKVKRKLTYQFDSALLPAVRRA
Chain of CRX (O43186 whole entry): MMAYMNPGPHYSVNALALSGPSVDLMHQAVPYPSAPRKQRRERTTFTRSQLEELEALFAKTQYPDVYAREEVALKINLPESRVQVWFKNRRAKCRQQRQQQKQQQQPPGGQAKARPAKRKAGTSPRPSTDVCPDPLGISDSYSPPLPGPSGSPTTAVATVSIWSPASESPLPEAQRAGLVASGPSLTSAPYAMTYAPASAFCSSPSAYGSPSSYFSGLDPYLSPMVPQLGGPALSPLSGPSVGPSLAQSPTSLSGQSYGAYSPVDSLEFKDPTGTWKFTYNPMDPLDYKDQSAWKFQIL
Chain of ETV1 (P50549 whole entry): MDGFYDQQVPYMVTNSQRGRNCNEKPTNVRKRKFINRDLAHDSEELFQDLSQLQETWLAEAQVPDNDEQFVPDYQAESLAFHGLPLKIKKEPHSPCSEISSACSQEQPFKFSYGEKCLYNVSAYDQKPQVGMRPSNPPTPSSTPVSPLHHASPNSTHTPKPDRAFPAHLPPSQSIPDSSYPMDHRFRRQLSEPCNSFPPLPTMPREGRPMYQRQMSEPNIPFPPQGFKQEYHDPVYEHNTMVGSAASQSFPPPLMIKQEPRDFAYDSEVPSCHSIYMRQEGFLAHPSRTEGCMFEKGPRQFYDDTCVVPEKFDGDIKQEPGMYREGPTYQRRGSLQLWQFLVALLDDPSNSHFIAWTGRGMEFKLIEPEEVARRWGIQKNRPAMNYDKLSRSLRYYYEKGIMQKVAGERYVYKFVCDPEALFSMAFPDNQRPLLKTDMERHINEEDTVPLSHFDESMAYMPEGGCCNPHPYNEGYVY
Chain of ETV5 (P41161 whole entry): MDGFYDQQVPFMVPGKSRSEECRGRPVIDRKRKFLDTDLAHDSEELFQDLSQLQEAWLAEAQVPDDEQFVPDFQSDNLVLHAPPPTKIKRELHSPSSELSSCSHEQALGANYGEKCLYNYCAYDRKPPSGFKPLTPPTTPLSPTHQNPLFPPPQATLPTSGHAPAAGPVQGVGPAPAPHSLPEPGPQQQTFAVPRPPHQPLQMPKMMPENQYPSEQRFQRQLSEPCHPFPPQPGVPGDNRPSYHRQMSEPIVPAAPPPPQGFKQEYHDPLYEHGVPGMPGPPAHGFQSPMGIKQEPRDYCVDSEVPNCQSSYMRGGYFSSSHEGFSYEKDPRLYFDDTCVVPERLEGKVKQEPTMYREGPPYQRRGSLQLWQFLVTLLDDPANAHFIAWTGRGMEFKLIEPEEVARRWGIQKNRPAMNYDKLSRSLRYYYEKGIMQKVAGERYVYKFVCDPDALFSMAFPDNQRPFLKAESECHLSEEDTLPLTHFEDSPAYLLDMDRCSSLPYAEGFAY
Chain of HSF1 (Q00613 whole entry): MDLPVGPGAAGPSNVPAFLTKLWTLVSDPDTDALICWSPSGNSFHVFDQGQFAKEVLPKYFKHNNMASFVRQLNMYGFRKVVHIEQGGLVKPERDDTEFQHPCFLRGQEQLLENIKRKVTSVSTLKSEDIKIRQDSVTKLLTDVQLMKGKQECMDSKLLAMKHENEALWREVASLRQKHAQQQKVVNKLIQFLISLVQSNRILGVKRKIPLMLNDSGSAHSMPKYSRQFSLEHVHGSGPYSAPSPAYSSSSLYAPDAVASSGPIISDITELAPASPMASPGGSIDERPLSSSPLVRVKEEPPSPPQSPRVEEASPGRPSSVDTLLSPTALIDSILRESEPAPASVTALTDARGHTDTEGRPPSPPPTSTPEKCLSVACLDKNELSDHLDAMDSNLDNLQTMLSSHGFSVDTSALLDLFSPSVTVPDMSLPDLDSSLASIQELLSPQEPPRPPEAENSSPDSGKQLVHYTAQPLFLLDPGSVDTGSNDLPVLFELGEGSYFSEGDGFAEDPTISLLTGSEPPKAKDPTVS

Regarding GTTAAT, the binding signal was 1.14 fold enrichment (6-mer frequency, TF over GST control) with FLI1; 1.19 fold enrichment (6-mer frequency, TF over GST control) with ELK1; 1.06 fold enrichment (6-mer frequency, TF over GST control) with GABPA; 1.1 fold enrichment (6-mer frequency, TF over GST control) in the experiment with ERG; 1.03 fold enrichment (6-mer frequency, TF over GST control) with ELF1; 1.16 fold enrichment (6-mer frequency, TF over GST control) in the experiment with EHF. Moreover, the binding signal with SPI1 is 1.1 fold enrichment (6-mer frequency, TF over GST control); in the experiment with SPIB it was 1.15 fold enrichment (6-mer frequency, TF over GST control); in the experiment with ELK3, 1.12 fold enrichment (6-mer frequency, TF over GST control); with FEV, 1.08 fold enrichment (6-mer frequency, TF over GST control); in the experiment with ETV5, 1.17 fold enrichment (6-mer frequency, TF over GST control); in the experiment with HSF1, 1.6 fold enrichment (6-mer frequency, TF over GST control). In addition, the binding signal was 1.11 fold enrichment (6-mer frequency, TF over GST control) with SPIC; 1.14 fold enrichment (6-mer frequency, TF over GST control) in the experiment with ELF4; 1.05 fold enrichment (6-mer frequency, TF over GST control) with ELK4; 1.18 fold enrichment (6-mer frequency, TF over GST control) with ETV2; 1.09 fold enrichment (6-mer frequency, TF over GST control) with ELF3; 2.41 fold enrichment (6-mer frequency, TF over GST control) with CRX. Further, the binding signal with ETV1 is 1 fold enrichment (6-mer frequency, TF over GST control).
